Results on twelve molecules are retold here after PubChem BioAssay (Tox21).

Values without a mark were called inactive. Records with an inconclusive call do not appear. The source made the active and inactive calls. Unless noted, calls come from the whole dose curve; as a rule, active = well fitted curve in the direction sought with a large enough effect in the repeat runs; inconclusive = weak or mixed curves; inactive = no such curve, though single readings can be large; an effect the other way counts as inactive or inconclusive.

For experiment [1], the target named is Luciferin 4-monooxygenase (Photinus pyralis) (UniProt P08659). Nature of the experiment: qHTS assay to identify small molecule inhibitors of firefly luciferase (AID 1224835). Note: nearly all actives have a fitted effect of over 25% in size. Note: potency is the fitted concentration of half-maximal effect. The gist of the method:
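Inhibition of purified Photinus luciferase is measured by luminescence. Substrate levels (D-luciferin, ATP) sit at their KM values. Each compound is tested in a concentration series.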

Experiment [2] in a line: qHTS assay to identify small molecule agonists of the constitutive androstane receptor (CAR) signaling pathway - cell viability counter screen (AID 1224836). Note: nearly all actives have a fitted effect of over 45% in size. Note: potency is the fitted concentration of half-maximal effect. The gist of the method: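 HepG2 cells stably carrying hCAR and a CYP2B6-2.2kb reporter; 15-concentration compounds plus PK11195 (final 0.75 uM), 23 hr at 37 C/5% CO2. Viability read by CellTiter-Fluor fluorescence.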

Experiment [3] can be described thus: qHTS assay to identify small molecule antagonists of the constitutive androstane receptor (CAR) signaling pathway - cell viability counter screen (AID 1224837). Note: nearly all actives have a fitted effect of over 45% in size. Note: potency is the fitted concentration of half-maximal effect. The gist of the method:
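HepG2 cells stably expressing hCAR and a CYP2B6-2.2kb reporter were plated and pre-incubated 4 hr at 37 C/5% CO2, then given compounds at 15 concentrations plus 50 nM CITCO (final). After 23 hr, viability was read by CellTiter-Fluor fluorescence.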
Background: Quantitative high-throughput screening tests each substance at several concentrations.

Experiment [4] concerns the target Nuclear receptor subfamily 1 group I member 3 (Homo sapiens) (UniProt Q14994). Briefly: qHTS assay to identify small molecule agonists of the constitutive androstane receptor (CAR) signaling pathway (AID 1224839). Note: nearly all actives have a fitted effect of over 15% in size. The gist of the method: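 HepG2 cells stably co-transfected with hCAR and a CYP2B6-2.2kb luciferase reporter; compounds at 15 concentrations with 0.75 uM PK11195 present. After 24 hr at 37 C, luciferase read by ONE-Glo luminescence.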

The nature of experiment [5]: qHTS assay to identify small molecule antagonists of the estrogen related receptor signaling pathway with the pleiotropic PPARgamma coactivator (PGC) from Tox21 10K library - cell viability counter screen (AID 1224840; active = well fitted cell-killing curve with a large enough effect in the repeat runs, not every such curve was filed as active; note: nearly all actives have a fitted effect of over 40% in size; note: potency is the fitted concentration of half-maximal effect). The method, boiled down:
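PGC/ERR cells were seeded at 2,000 cells/well and left 6 hours at 37 C/5% CO2 before pin-tool addition of compounds in DMSO. After 17.5 hours at 37 C, CellTiter-Fluor was added and fluorescence read 30 minutes later.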

A short description of experiment [6]: qHTS assay to identify small molecule agonists of the estrogen related receptor signaling pathway with the pleiotropic PPARgamma coactivator (PGC) from Tox21 10K library (AID 1224842). Note: nearly all actives have a fitted effect of over 15% in size. The method, boiled down:
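Luminescence from One-Glo (30 min, room temperature) measured after PGC/ERR cells had 18 h at 37 C with pinned compound (23 nL in DMSO). Cells had been seeded at 2,000 per well and pre-incubated 6 h.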

A short description of experiment [7]: qHTS assay to identify small molecule agonists of the hypoxia (HIF-1) signaling pathway - cell viability counter screen (AID 1224844; calls by dose curve; note: nearly all actives have a fitted effect of over 50% in size). The method, boiled down: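 HRE-bla ME-180 cells in medium with 0.5% dialyzed FBS were preincubated 5 hrs at 37C, exposed to compounds for 17 hrs, then viability was read as CellTiter-Glo luminescence after 30 min at room temperature, in the reporter wells.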

A short description of experiment [8]: qHTS assay to identify small molecule agonists of the hypoxia (HIF-1) signaling pathway (AID 1224846; active = well fitted activation curve with a large enough effect in the signal ratio in the repeat runs, not every such curve was filed as active; the % refers to the signal ratio). The gist of the method:
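HRE-bla ME-180 cells (beta-lactamase reporter under hypoxia response element) were plated at 2,000 cells/well in medium with 0.5% dialyzed FBS, rested 5 hrs, then given compounds in DMSO for 17 hrs at 37C, 5% CO2. Reporter induction was read with CCF4-AM FRET substrate.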

Experiment [9] is described as follows: qHTS assay to identify small molecule agonists of H2AX - cell viability counter screen (AID 1224847; calls by dose curve; note: nearly all actives have a fitted effect of over 30% in size; note: potency is the fitted concentration of half-maximal effect). The method, boiled down: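 CHO-K1 cells plated overnight at 37C, then exposed 3 h at 37C to compounds at 15 concentrations (0.76% DMSO final). Viability by CellTiter-Glo luminescence after 30 min at room temperature.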
The nature of experiment [10]: qHTS assay to identify small molecule agonists of the estrogen related receptor (ERR) signaling pathway from Tox21 library (AID 1224849; calls by dose curve; note: nearly all actives have a fitted effect of over 15% in size). Conditions: ERR reporter cell line, ONE-Glo luciferase, 18 h; at 92.4 µM (top of the series) unless noted. The method, boiled down:
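ERR reporter cell line (NTP) seeded, rested 6 h at 37 C/5% CO2, then pinned with Tox21 compounds in DMSO. After 18 h at 37 C, ONE-Glo luciferase luminescence was read following 30 min at room temperature.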

Experiment [11] in a line: qHTS RealTime-Glo MT Cell Viability Assay in HepG2 cells - 24 hour (AID 1224867). Note: nearly all actives have a fitted effect of over 50% in size. The method, boiled down: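 Viability was tracked continuously by NanoLuc luminescence from prosubstrate reduced by living HepG2 cells, at successive time points over 40 h of compound exposure. Cells with reagent were preincubated 5 h at 37 °C before compound addition.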
Experiment [12] can be described thus: qHTS RealTime-Glo MT Cell Viability Assay in HEK293 cells - 32 hour (AID 1224868). Note: nearly all actives have a fitted effect of over 50% in size. Note: potency is the fitted concentration of half-maximal effect. The gist of the method:
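Viability tracked continuously by luminescence as live cells reduce a prosubstrate for NanoLuc; HEK293 cells preincubated 5 h, compound-treated at 37 C, and read at 0, 8, 16, 24, 32 and 40 h.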

A short description of experiment [13]: A CellTox Green Cytotoxicity Assay to monitor cytotoxicity in HEK293 cells - 0 hour (AID 1224869). Note: nearly all actives have a fitted effect of over 50% in size. The gist of the method:
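HEK293 cells premixed with CellTox Green dye were seeded at 600 cells/well and left 5 h at 37 C/5% CO2 before pin transfer of 23 nL compound in DMSO. Fluorescence from dye bound to dead-cell DNA was read during 40 h treatment.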

The nature of experiment [14]: qHTS RealTime-Glo MT Cell Viability Assay in HepG2 cells - 40 hour (AID 1224870). Note: nearly all actives have a fitted effect of over 50% in size. The gist of the method:
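Real-time viability: cells seeded at 600 per well together with NanoLuc and cell-permeant prosubstrate, compounds added after 5 h incubation. Luminescence tracked at 0, 8, 16, 24, 32 and 40 h of exposure.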

In experiment [15] the target is Thyrotropin receptor (Homo sapiens) (UniProt P16473). Nature of the experiment: qHTS assay to identify small molecule agonists of the thyroid stimulating hormone receptor (TSHR) signaling pathway (AID 1224843; calls by dose curve; note: nearly all actives have a fitted effect of over 45% in size). The gist of the method:
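Screening of the Tox21 10K collection used HEK293 cells engineered with TSHR at 800 cells per well. After a 30-min room-temperature compound exposure, HTRF cAMP reagents were added and fluorescence recorded 1 h later.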

A short description of experiment [16]: qHTS assay to identify small molecule agonists of H2AX (AID 1224845; active = well fitted activation curve with a large enough effect in the signal ratio in the repeat runs, not every such curve was filed as active; the % refers to the signal ratio). The method, boiled down: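 Phospho-H2AX Ser139 measured by HTRF (ex 320 nm; em 665 and 620 nm) after 24 hr antibody incubation. Compounds, 15 concentrations, 0.76% DMSO, were applied to CHO-K1 cells for 3hr at 37C before lysis.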
Experiment [17] in a line: qHTS assay to identify small molecule antagonists of the estrogen related receptor (ERR) signaling pathway from Tox21 library (AID 1224848). Note: nearly all actives have a fitted effect of over 50% in size. Note: potency is the fitted concentration of half-maximal effect. The method, boiled down:
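Antagonist-mode screen of the Tox21 10K library in an NTP-provided ERR reporter cell line; 18 h compound exposure at 37 C, luminescence measured with ONE-Glo.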

Experiment [18] deals with Nuclear receptor subfamily 1 group I member 3 (Homo sapiens) (UniProt Q14994). Briefly: qHTS assay to identify small molecule antagonists of the constitutive androstane receptor (CAR) signaling pathway (AID 1224838). Note: nearly all actives have a fitted effect of over 40% in size. The gist of the method: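 HepG2 cells stably co-transfected with hCAR and a CYP2B6-2.2kb luciferase reporter were seeded 4 h before compound addition at 15 concentrations. Cells were stimulated with 50 nM CITCO (final) for 24 h at 37 C; luciferase luminescence was then read.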

Experiment [19] is described as follows: qHTS assay to identify small molecule antagonists of the estrogen related receptor signaling pathway with the pleiotropic PPARgamma coactivator (PGC) from Tox21 10K library (AID 1224841; call rule not given here; note: potency is the fitted concentration of half-maximal effect). The gist of the method: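 PGC/ERR reporter cells were seeded at 2,000 cells/well and held 6 hours at 37 C/5% CO2 before pin-tool addition of compounds in DMSO. After 18 hours at 37 C, One-Glo was added and luminescence read after 30 minutes at room temperature.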
% is set by controls: 0 for no effect and ±100 for the full control effect.

Nuclear receptor subfamily 1 group I member 3 (Homo sapiens), sequence (Q14994 whole entry, looked up): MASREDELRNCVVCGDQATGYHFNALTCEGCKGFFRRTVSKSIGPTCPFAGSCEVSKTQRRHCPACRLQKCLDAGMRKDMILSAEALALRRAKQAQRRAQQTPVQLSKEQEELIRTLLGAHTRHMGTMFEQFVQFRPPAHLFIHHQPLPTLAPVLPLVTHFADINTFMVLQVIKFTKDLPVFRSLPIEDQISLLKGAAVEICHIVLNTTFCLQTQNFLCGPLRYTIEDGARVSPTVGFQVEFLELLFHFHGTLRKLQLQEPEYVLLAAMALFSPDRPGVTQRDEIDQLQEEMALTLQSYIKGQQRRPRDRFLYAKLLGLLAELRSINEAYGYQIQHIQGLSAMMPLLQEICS
Thyrotropin receptor (Homo sapiens), sequence (P16473 whole entry, looked up): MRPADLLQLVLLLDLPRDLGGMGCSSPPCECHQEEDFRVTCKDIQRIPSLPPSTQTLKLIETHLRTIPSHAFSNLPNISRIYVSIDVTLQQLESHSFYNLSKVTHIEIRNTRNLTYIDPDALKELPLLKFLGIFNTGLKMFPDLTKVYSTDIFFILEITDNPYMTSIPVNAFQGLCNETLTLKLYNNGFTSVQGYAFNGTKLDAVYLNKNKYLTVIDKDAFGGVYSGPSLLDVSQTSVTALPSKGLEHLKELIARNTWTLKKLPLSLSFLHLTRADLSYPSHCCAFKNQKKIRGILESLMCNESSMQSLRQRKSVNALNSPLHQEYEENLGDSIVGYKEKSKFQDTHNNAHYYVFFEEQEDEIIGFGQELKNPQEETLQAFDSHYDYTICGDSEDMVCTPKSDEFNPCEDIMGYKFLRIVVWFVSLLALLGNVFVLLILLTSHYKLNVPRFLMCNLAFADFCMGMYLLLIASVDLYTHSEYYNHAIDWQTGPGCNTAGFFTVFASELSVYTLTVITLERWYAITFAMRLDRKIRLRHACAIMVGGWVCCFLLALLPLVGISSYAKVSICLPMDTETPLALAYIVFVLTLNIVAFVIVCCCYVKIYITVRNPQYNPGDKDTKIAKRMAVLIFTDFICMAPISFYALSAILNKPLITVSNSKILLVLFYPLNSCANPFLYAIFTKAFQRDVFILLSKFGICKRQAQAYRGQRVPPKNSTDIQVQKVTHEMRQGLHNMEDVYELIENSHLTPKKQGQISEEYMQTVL
Luciferin 4-monooxygenase (Photinus pyralis), sequence (P08659 whole entry, looked up): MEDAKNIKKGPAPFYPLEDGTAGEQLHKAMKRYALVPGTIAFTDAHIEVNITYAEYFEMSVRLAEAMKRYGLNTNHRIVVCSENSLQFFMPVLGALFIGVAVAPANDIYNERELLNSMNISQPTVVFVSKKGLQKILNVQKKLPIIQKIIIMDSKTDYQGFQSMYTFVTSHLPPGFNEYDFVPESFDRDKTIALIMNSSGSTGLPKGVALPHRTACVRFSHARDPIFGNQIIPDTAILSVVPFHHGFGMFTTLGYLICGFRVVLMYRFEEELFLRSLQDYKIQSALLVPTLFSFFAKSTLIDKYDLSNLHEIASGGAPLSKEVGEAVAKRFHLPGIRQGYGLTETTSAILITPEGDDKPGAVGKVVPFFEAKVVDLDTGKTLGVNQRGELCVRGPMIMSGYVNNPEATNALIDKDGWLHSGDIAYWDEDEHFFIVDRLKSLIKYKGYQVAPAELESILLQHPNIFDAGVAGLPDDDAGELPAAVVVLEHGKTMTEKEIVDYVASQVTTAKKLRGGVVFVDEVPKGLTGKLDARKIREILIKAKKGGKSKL

On to `COc1ccccc1N=Nc1c(S(=O)(=O)O)cc2cc(S(=O)(=O)O)cc(NC(C)=O)c2c1O`, for which the Potency is 29.8 µM (active) in [1]; 25.7 µM (active) in experiment [2]; 25.7 µM (active) in experiment [3]; 25.7 µM (active) in experiment [5]; 42.3 µM (active) in [9]. Besides, the Potency result in experiment [4], in experiment [6], in [7], in experiment [11], in [12] and in [13] was “inactive” in each case. In addition, in [14], the Potency result is “inactive”. Besides, the call in experiment [8] was inactive. In experiment [10], the activity change, positive = activation is -27.5%.
For the molecule `CCC(=O)Oc1ccc(/C(CC)=C(\CC)c2ccc(OC(=O)CC)cc2)cc1`, the Potency result in experiment [1], in experiment [2], in experiment [3], in experiment [6], in [15] and in experiment [16] was “inactive” each time. Further, the Potency entry in [9], in experiment [11], in experiment [13] and in experiment [14] was “inactive” throughout. The Potency in [17] is 27.3 µM (active); in [12], 17.4 µM (active). In [10], the activity change, positive = activation is -47.8%.
As to `CC(C)CCCCCCOC(=O)CCCCC(=O)OCCCCCCC(C)C`, the Potency entry in experiment [1], in experiment [2], in [3], in experiment [7], in experiment [16] and in [9] was “inactive” in each case. Also, the Potency entry in experiment [11], in experiment [12], in experiment [13] and in experiment [14] was “inactive” each time. In addition, in experiment [8], the molecule was classed as inactive.
Turning to `C(=C\c1ccccc1)/CN1CCN(C(c2ccccc2)c2ccccc2)CC1`, the Potency entry in experiment [2], in experiment [3], in [18], in experiment [4], in experiment [5] and in [15] was “inactive” in each case. In addition, the Potency entry in experiment [7], in experiment [11], in experiment [13] and in experiment [14] was “inactive” throughout.
In the case of `O=C(CCC1CCN(Cc2ccccc2)CC1)c1ccc2c(c1)NCCCC2`, the Potency entry in [1], in [2], in experiment [3], in experiment [5], in [6] and in [15] was “inactive” in each case. For the same molecule, the Potency entry in experiment [7], in [16], in experiment [9], in experiment [11], in [13] and in experiment [14] was “inactive” throughout. In addition, the Potency in [19] is 18.8 µM (active); in [17] it was 18.8 µM (active); in [12] it was 8.49 µM (active). Also, the outcome in experiment [8] was inactive. The activity change, positive = activation in experiment [10] is -36% [at 42.5 µM].
`CCC1(C)CC(=O)NC1=O` (stereo not drawn): the Potency entry in experiment [1], in experiment [2], in [3], in experiment [7], in [9] and in experiment [11] was “inactive” in each case. The Potency entry in [12], in experiment [13] and in [14] was “inactive” throughout.
As for `C[Si](NC1CCCCC1)(NC1CCCCC1)NC1CCCCC1`, the Potency entry in [1], in [2], in [3], in experiment [5], in [15] and in [9] was “inactive” each time. Also, the Potency entry in experiment [11], in experiment [12], in [13] and in [14] was “inactive” each time.
Take `N#C/C(=C1/SC[C@@H](c2ccc(Cl)cc2Cl)S1)n1ccnc1`: the Potency entry in experiment [1], in experiment [2], in experiment [3], in experiment [18], in experiment [6] and in experiment [15] was “inactive” each time. Also, the Potency result in experiment [16], in experiment [9], in [11], in experiment [12], in [13] and in experiment [14] was “inactive” in each case. Also, the Potency in [19] and in experiment [17] was 23.7 µM (active) each time. The outcome in experiment [8] was inactive. Moreover, the activity change, positive = activation in experiment [10] was -40.9% [at 42.5 µM].
Take `CCOC(=O)OCC`: the Potency entry in [1], in experiment [2], in experiment [3], in experiment [5], in experiment [15] and in [7] was “inactive” throughout. Besides, the Potency entry in [16], in experiment [9], in experiment [12], in experiment [13] and in [14] was “inactive” each time. In addition, the call in experiment [8] was inactive.
`COc1ccc(CCC(=O)c2c(O)cc(O[C@@H]3O[C@H](CO)[C@@H](O)[C@H](O)[C@H]3O[C@@H]3O[C@@H](C)[C@H](O)[C@@H](O)[C@H]3O)cc2O)cc1O`: the Potency result in experiment [2], in experiment [3], in experiment [5], in [19], in experiment [6] and in experiment [15] was “inactive” throughout. Also, the Potency entry in [7], in experiment [9], in experiment [17], in [12], in [13] and in experiment [14] was “inactive” in each case. Moreover, the molecule was called inactive in experiment [8]. The activity change, positive = activation in experiment [10] was 1.69%.
In the case of `CCC(Cc1ccccc1)(C(=O)c1ccc(N2CCOCC2)cc1)N(C)C` (stereo not drawn), the Potency result in [1], in experiment [3], in experiment [5], in [6], in [15] and in [7] was “inactive” throughout. In addition, the Potency result in experiment [11], in experiment [13] and in experiment [14] was “inactive” each time. Also, the result in experiment [8] was inactive. In addition, in experiment [17], the Potency is 17.2 µM (active). Besides, in experiment [10], the activity change, positive = activation was -33.5%.
As for `CC(C)=CC=O`, the Potency result in experiment [1], in experiment [2], in experiment [3], in experiment [5], in [9] and in [11] was “inactive” throughout. The Potency entry in [12], in experiment [13] and in [14] was “inactive” throughout. In experiment [8], the result was inactive.
